Several values for one entry are separate records, joined by “and”; a condition that tells them apart may be missing. Equal values may be shown once. Screen size: about 5,500 compounds; about 2,000 (36%) were called active. Inconclusive results (about 18%) are left out. Cut-off read from the data, not from the text of the source: active = normalized growth mostly below about 0.91 (no sharp cut-off); inconclusive = no clear call, values can overlap the other calls; inactive = mostly above about 0.92. This is one part of the list.
Experiment: chemical genetic growth profiling, strain panel (AID 1159580);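 note: tested at 20 µM; growth read once vehicle control cultures reached saturation at 30 °C; 1 = growth at the plate median or of vehicle wells; lower values mean less growth of the strain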
Settings: S. cerevisiae deletion strains, growth OD

Measured: normalized growth

Nc1ccc(S(=O)(=O)Nc2cnc3ccccc3n2)cc1
inactive: locus YAL013W, strain DEP1, active compounds read low 0.994 | locus YAL021C, strain ccr4, active compounds read low 1.01 | locus YAL026C, strain drs2, active compounds read low 1 | locus YAL030W, strain snc1, active compounds read low 1.02 | locus YBL061C, strain skt5, active compounds read low 1 | locus YBR009C, strain hhf1, active compounds read low 0.973 | locus YBR021W, strain FUR4, active compounds read low 0.999 | locus YBR023C, strain chs3, active compounds read low 1.02 | locus YBR171W, strain sec66, active compounds read low 1.02 | locus YBR229C, strain ROT2, active compounds read low 0.957 | locus YBR231C, strain swc5, active compounds read low 1.01 | locus YBR279W, strain paf1, active compounds read low 1.01 | locus YCL011C, strain gbp2, active compounds read low 1.01 | locus YCL016C, strain dcc1, active compounds read low 1 | locus YCL029C, strain bik1, active compounds read low 0.983 | locus YCL061C, strain MRC1, active compounds read low 1.02 | locus YCL069W, strain vba3, active compounds read low 1.02 | locus YCR088W, strain abp1, active compounds read low 1.01 | locus YDL005C, strain med2, active compounds read low 1.02 | locus YDL035C, strain GPR1, active compounds read low 1 | locus YDL040C, strain nat1, active compounds read low 1.01 | locus YDL074C, strain BRE1, active compounds read low 0.977 | locus YDL101C, strain DUN1, active compounds read low 0.989 | locus YDL134C, strain PPH21, active compounds read low 1.01 | locus YDL185W, strain tfp1, active compounds read low 0.974 | locus YDL192W, strain arf1, active compounds read low 0.973 | locus YDR001C, strain nth1, active compounds read low 1.02 | locus YDR069C, strain doa4, active compounds read low 1.03 | locus YDR101C, strain arx1, active compounds read low 1 | locus YDR137W, strain rgp1, active compounds read low 0.993 | locus YDR150W, strain NUM1, active compounds read low 0.991 | locus YDR159W, strain sac3, active compounds read low 0.955 | locus YDR162C, strain NBP2, active compounds read low 0.999 | locus YDR195W, strain ref2 1.01 | locus YDR297W, strain sur2, active compounds read low 1.02 | locus YDR318W, strain mcm21, active compounds read low 0.995 | locus YDR334W, strain swr1, active compounds read low 1.02 | locus YDR335W, strain msn5, active compounds read low 1.01 | locus YDR388W, active compounds read low 0.986 | locus YDR392W, strain spt3, active compounds read low 0.942 | locus YDR502C, strain sam2, active compounds read low 0.978 | locus YEL003W, strain gim4, active compounds read low 1.02 | locus YEL037C, strain rad23, active compounds read low 1.01 | locus YEL061C, strain CIN8 (second series), active compounds read low 1.01 | locus YEL061C, strain CIN8, active compounds read low 0.981 | locus YER015W, strain faa2, active compounds read low 1 | locus YER016W, strain bim1, active compounds read low 0.962 | locus YER110C, active compounds read low 0.981 | locus YER111C, strain swi4, active compounds read low 1.02 | locus YER155C, strain BEM2 (second series), active compounds read low 0.981 | locus YER155C, strain BEM2, active compounds read low 0.996 | locus YER167W, strain BCK2, active compounds read low 0.993 | locus YFR010W, strain ubp6, active compounds read low 1.04 | locus YGL078C, strain dbp3, active compounds read low 0.99 | locus YGL086W, strain mad1, active compounds read low 0.983 | locus YGL167C, strain pmr1, active compounds read low 1.01 | locus YGL173C, strain kem1, active compounds read low 1.01 | locus YGL227W, strain vid30, active compounds read low 1.02 | locus YGL240W, strain doc1, active compounds read low 1.03 | locus YGL248W, strain PDE1, active compounds read low 0.972 | locus YGL253W, strain hxk2, active compounds read low 1.02 | locus YGR135W, strain pre9, active compounds read low 0.992 | locus YGR252W, strain gcn5, active compounds read low 0.988 | locus YHR013C, strain ard1, active compounds read low 1 | locus YHR027C, strain rpn1, active compounds read low 1.01 | locus YHR030C, strain SLT2, active compounds read low 1 and 0.974 | locus YHR079C, strain IRE1 (second series), active compounds read low 0.989 | locus YHR079C, strain IRE1, active compounds read low 0.957 | locus YHR094C, strain hxt1, active compounds read low 0.985 | locus YHR129C, strain ARP1, active compounds read low 0.989 | locus YHR142W, strain chs7, active compounds read low 1.05 | locus YHR200W, strain rpn10, active compounds read low 0.967 | locus YIL066C, strain RNR3, active compounds read low 0.978 | locus YIL073C, strain SPO22, active compounds read low 1.02 | locus YIL125W, strain kgd1, active compounds read low 0.981 | locus YIR030C, strain dcg1, active compounds read low 0.981 | locus YJL092W, strain hpr5, active compounds read low 0.996 | locus YJL095W, strain BCK1 (second series), active compounds read low 1.02 | locus YJL095W, strain BCK1, active compounds read low 0.965 and 0.98 | locus YJL115W, strain asf1, active compounds read low 1.02 | locus YJL129C, strain trk1, active compounds read low 1.01 | locus YJL134W, strain LCB3, active compounds read low 0.993 | locus YJL154C, strain vps35, active compounds read low 1.02 | locus YJL164C, strain tpk1, active compounds read low 0.996 | locus YJL166W, strain qcr8, active compounds read low 1.02 | locus YJL168C, strain set2, active compounds read low 0.976 | locus YJL187C, strain SWE1 (second series), active compounds read low 0.964 | locus YJL187C, strain SWE1, active compounds read low 1.01 | locus YJR043C, strain POL32, active compounds read low 1.02 | locus YJR066W, strain TOR1, active compounds read low 0.918
